Potency and affinity values are given separately.
System: Candida albicans
Conditions: 20 µM

Compound	Inhibition [%]
O=[N+]([O-])c1cccc2cn[nH]c12 [7-NITROINDAZOLE]	3.19
NC(=O)c1cnccn1 [PYRAZINAMIDE]	1.92
CCCNC(=O)NS(=O)(=O)c1ccc(Cl)cc1 [CHLORPROPAMIDE]	3.19
CCN(CC)CCOC(=O)C1(C2CCCCC2)CCCCC1.Cl [DICYCLOMINE HYDROCHLORIDE]	3.82
CC1=C(/C=C/C(C)=C/C=C/C(C)=C\C(=O)O)C(C)(C)CCC1 [ISOTRETINOIN]	1.42

System: Cryptococcus neoformans
Conditions: Concentration 20 uM; ASSAY_TEST Inhibition of Fungal Growth; detection method Resazurin; Absorption (OD600-OD570); plate type 384well; NBS; CORNING #3640

Compound	Inhibition [%]
COc1cc(C[C@@H](CO)[C@H](CO)Cc2ccc(O)c(OC)c2)ccc1O [(+)-SECOISOLARICIRESINOL]	1.62
CNC(=C[N+](=O)[O-])NCCSCc1csc(CN(C)C)n1 [NIZATIDINE]	-0.19
CC(C)(C)C(O)/C=C/c1ccc2c(c1)OCO2 (stereo unspecified) [STIRIPENTOL]	2.5
NS(=O)(=O)c1cc2c(cc1Cl)NCNS2(=O)=O [HYDROCHLOROTHIAZIDE]	-7.59
CCN(CC)CC(=O)Nc1c(C)cccc1C [LIDOCAINE]	-4.85
CC(O)CO.N[C@@H](C(=O)N[C@@H]1C(=O)N2C(C(=O)O)=C(CSc3c[nH]nn3)CS[C@H]12)c1ccc(O)cc1	-40.25
C#C[C@]1(O)CC[C@H]2[C@@H]3CCc4cc(O)ccc4[C@H]3CC[C@@]21C [ETHINYL ESTRADIOL]	-5.67
Cc1sc(N)c(C(=O)c2cccc(C(F)(F)F)c2)c1C	-0.97
COc1cc(C(=O)NC2CCCNC2)cc(OC)c1OC (stereo unspecified) [TROXIPIDE]	0.51
CCOC(=O)C1=C(C)NC(C)=C(C(=O)OC)C1c1cccc([N+](=O)[O-])c1 (stereo unspecified) [NITRENDIPINE]	-6.79
CC(C)NCC(O)COc1ccc(CC(N)=O)cc1 (stereo unspecified) [ATENOLOL]	1.62
O=C1N=C([O-])NC1(c1ccccc1)c1ccccc1.[Na+] [PHENYTOIN SODIUM]	1.23
Cl.Cn1c(NCCN(CCO)CCCc2ccc([N+](=O)[O-])cc2)cc(=O)n(C)c1=O	-1.07
C[C@@H]1C[C@H]2[C@@H]3C[C@H](F)C4=CC(=O)C(Cl)=C[C@]4(C)[C@@]3(F)[C@@H](O)C[C@]2(C)[C@@]1(O)C(=O)CO [HALOMETASONE]	-4.6
NC(=O)N1c2ccccc2CC(=O)c2ccccc21 [OXCARBAZEPINE]	-4.73
CN1CCN(CCCN2c3ccccc3Sc3ccc(Cl)cc32)CC1.O=C(O)/C=C\C(=O)O.O=C(O)/C=C\C(=O)O [PROCHLORPERAZINE MALEATE]	-1.92
C[C@]12C=CC(=O)C=C1CC[C@@H]1[C@@H]2C(=O)C[C@@]2(C)[C@H]1CC[C@]2(O)C(=O)CO [PREDNISONE]	-7.34
O.OC[C@H]1O[C@@H](n2cnc3c(NC4CCCC4)nc(Cl)nc32)[C@@H](O)C1O (stereo partly specified)	-4.95
CC(=O)O[C@H]1C[C@@H]2CC[C@@H]3[C@H](CC[C@@]4(C)[C@H]3C[C@H]([N+]3(C)CCCCC3)[C@@H]4OC(C)=O)[C@@]2(C)C[C@@H]1N1CCCCC1.[Br-] [VECURONIUM BROMIDE]	2.54
CS(=O)(=O)O.Oc1ccc(C2CNCCc3c2cc(O)c(O)c3Cl)cc1 (stereo unspecified) [FENOLDOPAM MESYLATE]	-12.04
O=C(C1CCCCC1)N1CC(=O)N2CCc3ccccc3C2C1 (stereo unspecified) [PRAZIQUANTEL]	-0.79
CN1CCC(=C2c3ccccc3C=Cc3ccccc32)CC1.Cl [CYPROHEPTADINE HYDROCHLORIDE]	-5.58
CN1CC(=O)N2[C@H](c3ccc4c(c3)OCO4)c3[nH]c4ccccc4c3C[C@@H]2C1=O	-3.58
COc1ccccc1OCCNCC(O)COc1cccc2[nH]c3ccccc3c12 (stereo unspecified) [CARVEDILOL]	1.85
CN1CCN(c2nc3cc(C(F)(F)F)ccc3n3cccc23)CC1.O=C(O)/C=C\C(=O)O.O=C(O)/C=C\C(=O)O	2.72
CC[C@H]1OC(=O)[C@H](C)C(=O)[C@H](C)[C@@H](O[C@@H]2O[C@H](C)C[C@H](N(C)C)[C@H]2O)[C@](C)(OC)C[C@@H](C)C(=O)[C@H](C)[C@@H]2N(CCCCn3cnc(-c4cccnc4)c3)C(=O)O[C@@]21C	-1.28

— ChEMBL document CHEMBL4513141, “CO-ADD screening of NIH (USA) - Clinical Collection” (2021)
